We go through 20 compounds from PubChem BioAssay (NCATS).

Inconclusive results are not listed. Entries that show only a call come without a potency. Activity calls are given as the source filed them. The call rests on the fitted dose curve; in most records, active means well fitted cell-killing curve with a large enough effect; inconclusive means small, poorly fitted or top-dose-only effect, or effect the other way; inactive means flat fitted curve, though single readings scatter.
Potency means the concentration at half of the fitted maximal effect.

This assay is described as follows: S16 Schwann cell viability assay (CellTiter-Glo assay) (AID 624031). Further: nearly all actives have a fitted effect of over 70% in size. The settings on record: S16 rat Schwann cells viability, 24 h; series mostly up to 57.5 µM. Summed up:
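Parental S16 cells, 24 h compound, 37 °C. ATP-luminescence viability; DMSO = 0% activity, empty wells as reference; curves classified by fit quality and efficacy.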
On the technique in general: ATP-based viability assays read luminescence as a measure of living cells.
For `CCC(N)Cc1c[nH]c2ccccc12` (stereo not given), the Potency result is “inactive”.

Take `CC[N+](C)(CC)CCOC(=O)C(O)(c1ccccc1)c1ccccc1`: the Potency result is “inactive”.

In the case of `O=C(NC(=O)c1c(F)cccc1F)Nc1ccc(Cl)c(Oc2ncc(C(F)(F)F)cc2Cl)c1`, the Potency result is “inactive”. With `C[N+]1(C)CCCCC1COC(=O)C(O)(c1ccccc1)c1ccccc1` (stereo not given), the Potency entry is “inactive”.

Turning to `Clc1ccc(C2(Cn3cncn3)OCCO2)c(Cl)c1`, the Potency entry is “inactive”.

For `C=CCN1CC[C@]23c4c5ccc(O)c4O[C@H]2[C@@H](O)C=C[C@H]3[C@H]1C5`, the Potency result was “inactive”. On to `FC(F)OC(F)(F)C(F)Cl` (stereo not given), for which the Potency result is “inactive”. The value for `O=P(O)(O)C(Cl)(Cl)P(=O)(O)O` was “inactive”. The value for `CCCCCCCCCC(=O)O[C@H]1CC[C@H]2[C@@H]3CCC4=CC(=O)CC[C@]4(C)[C@H]3CC[C@]12C` was “inactive”; that for `C#CC(C)(O)CC` (stereo not given) was “inactive”; that for `CC(=O)O[C@H]1CC[C@H]2[C@@H]3CCC4=CC(=O)CCC4=C3C=C[C@]12C` was “inactive”. The figure for `CN1C2CCC1CC(OC(c1ccccc1)c1ccc(Cl)cc1)C2` (stereo not given) is 20.3 µM (active); for `CCC1(c2ccccc2)C(=O)NC(=O)N(C(=O)c2ccccc2)C1=O` (stereo not given) it is “inactive”.

For `CNC(C)C(O)c1ccc(O)cc1` (stereo not given), the Potency entry is “inactive”. The value for `CC1CCC(C(C)C)C(OC(=O)c2ccccc2N)C1` (stereo not given) was “inactive”; that for `O=C1CN(O)C(c2ccccc2)=c2cc(Cl)ccc2=N1` was “inactive”. For the compound `CCON=O`, the Potency entry was “inactive”. On to `CN1CCCC(=C(c2cccs2)c2cccs2)C1`, for which the Potency entry is “inactive”. The value for `CCC(=O)O[C@@](Cc1ccccc1)(c1ccccc1)[C@@H](C)CN(C)C` was “inactive”. The value for `O=c1[nH]cc(N(CCCl)CCCl)c(=O)[nH]1` was “inactive”.
